Results filed as inconclusive are left out. The source made the active and inactive calls. Rule for the calls: active = hit-call score of the fitted dose curve at least 0.9, where 1 is the maximum; inconclusive = response in the unintended direction; inactive = score below 0.9.

Consider two compounds from PubChem BioAssay AID2283131 (EPA ToxCast).

This experiment concerns the target human Bruton's Tyrosine Kinase (BTK), BTK (gene 695) (UniProt Q06187). The experiment in a line: NVS_ENZ_hBTK: NovaScreen (NVS) Enzymatic Assay for human Bruton's Tyrosine Kinase (BTK). The method, then: NVS_ENZ_hBTK is a biochemical, single-readout assay that uses extracted gene-proteins in a cell-free assay. Measurements were taken 1 hour after chemical dosing in a 96-well plate.NVS_ENZ_hBTK is one of one assay component(s) measured or calculated from the NVS_ENZ_hBTK assay. It is designed to make measurements of enzyme activity, a form of enzyme reporter, as detected with fluorescence intensity signals by Fluorescence and electrophoretic mobility shift technology.Data from the assay component NVS_ENZ_hBTK was analyzed into 1 assay endpoint. This assay endpoint, NVS_ENZ_hBTK, was analyzed in the positive analysis fitting direction relative to DMSO as the negative control and baseline of activity. Using a type of enzyme reporter, loss-of-signal activity can be used to understand changes in the enzymatic activity as they relate to the gene BTK. Furthermore, this assay endpoint can be referred to as a primary readout, because this assay has produced multiple assay endpoints where this one serves a enzymatic activity function. To generalize the intended target to other relatable targets, this assay endpoint is annotated to the kinase intended target family, where the subfamily is non-receptor tyrosine kinase. […]

human Bruton's Tyrosine Kinase (BTK), BTK (gene 695), sequence (Q06187 whole entry, looked up): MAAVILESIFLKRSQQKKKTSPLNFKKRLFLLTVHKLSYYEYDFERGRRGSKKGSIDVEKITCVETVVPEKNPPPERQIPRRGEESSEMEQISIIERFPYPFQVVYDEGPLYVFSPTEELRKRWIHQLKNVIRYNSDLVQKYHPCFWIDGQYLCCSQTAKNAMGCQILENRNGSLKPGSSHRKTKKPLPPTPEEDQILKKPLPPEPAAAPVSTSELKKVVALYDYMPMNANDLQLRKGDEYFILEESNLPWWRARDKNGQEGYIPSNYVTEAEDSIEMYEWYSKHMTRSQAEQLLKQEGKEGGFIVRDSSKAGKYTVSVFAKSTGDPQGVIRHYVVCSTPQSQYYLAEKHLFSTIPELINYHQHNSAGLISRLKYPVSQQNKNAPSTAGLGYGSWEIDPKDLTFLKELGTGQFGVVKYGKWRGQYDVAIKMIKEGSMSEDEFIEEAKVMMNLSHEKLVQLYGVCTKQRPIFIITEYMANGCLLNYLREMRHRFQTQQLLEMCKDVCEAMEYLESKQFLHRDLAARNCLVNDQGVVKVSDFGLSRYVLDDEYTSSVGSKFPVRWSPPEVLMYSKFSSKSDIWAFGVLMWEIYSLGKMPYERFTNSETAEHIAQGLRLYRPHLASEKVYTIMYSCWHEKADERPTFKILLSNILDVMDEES

On to `S=C([S-])NCCNC(=S)[S-].[Mn+2]`, for which the AC50 (as a rule, the concentration giving half of the maximal activity seen) is 45.5 µM (active).

For `COCCO`, the compound was called inactive.
